Results from PubChem BioAssay.
Activity calls are given as the source filed them. Cut-off read from the data, not from the text of the source, unless noted: active = inhibition above about 80%; inactive = the rest.

Tests used:
[1] = sensitizers of A549 cells to miR-34 induction, primary screen, imaging, A549 dox-inducible miR-34, nuclei and caspase counts (AID 1347080;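 active = compounds whose cell count with miR-34 switched on is under 0.7 times the count with it off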); conditions: A549 miR-34 inducible, Hoechst nuclei count, 48 h
[2] = survival rescue of mitochondrial mutant cells in low glucose, primary screen, MELAS cybrids, Rieske KO mouse fibroblasts, CellTiter-Glo (AID 1508586;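 active = mean z-score across replicates of 1.96 or higher in either the MELAS or the Rieske mutant cell line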;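 note: z relative to plate mean and SD of compound and empty wells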)
[3] = LFS_MB_P medulloblastoma growth inhibition, cell-based, chromothripsis tumors, cisplatin or BGB combos (AID 1671449); conditions: LFS_MB_P medulloblastoma cells;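 note: cells exposed for 96 hours; 0% = vehicle DMSO and 100% = killing by high DMSO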
[4] = HDN33 neuroblastoma growth inhibition, cell-based, chromothripsis tumors, cisplatin or BGB combos (AID 1671450); conditions: HDN33 neuroblastoma cells, stronger effect = higher value;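 note: cells exposed to compound for four days; 0% = vehicle DMSO and 100% = cell killing by high DMSO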
[5] = ICB984 medulloblastoma cell growth inhibition, synergistic combos for chromothripsis tumors, cisplatin or BGB combos (AID 1671451; call rule not given here;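 note: cells exposed for 96 hours before readout; 0% = vehicle DMSO and 100% = killing by high DMSO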); conditions: ICB984 medulloblastoma cells, drug combinations, stronger effect = higher value
[6] = LFS_MB_1R medulloblastoma cell growth inhibition, synergistic combos for chromothripsis tumors, cisplatin or BGB combos (AID 1671452); conditions: LFS_MB_1R medulloblastoma cells, stronger effect = higher value;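 note: cells exposed for 96 hours before readout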
[7] = HTB85 osteosarcoma cell growth inhibition, synergistic combos for chromothripsis tumors, BGB or cisplatin IC20 combos (AID 1671453); conditions: HTB85 osteosarcoma cells, drug combinations, stronger effect = higher value;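 note: cells exposed for 96 hours before readout; 0% = vehicle DMSO and 100% = high DMSO killing control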
[8] = CRL2098 osteosarcoma cell growth inhibition, synergistic combos for chromothripsis tumors, BGB or cisplatin IC20 combos (AID 1671454); conditions: CRL2098 osteosarcoma cells, drug combinations, stronger effect = higher value;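 note: cells exposed for 96 h before readout; 0% = vehicle DMSO and 100% = killing by high DMSO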
[9] = HD-MB03 medulloblastoma cell growth inhibition, synergistic combos for chromothripsis tumors, BGB or cisplatin IC20 combos (AID 1671455; in the data active = inhibition above about 83%;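 note: 0% = vehicle DMSO and 100% = high DMSO as cytotoxic control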); conditions: HD-MB03 medulloblastoma cells, stronger effect = higher value
[10] = UWB1.289 ovarian carcinoma cell growth inhibition, synergistic combos for chromothripsis tumors, BGB or cisplatin combos (AID 1671456); conditions: UWB1.289 ovarian carcinoma cells, stronger effect = higher value;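 note: cells exposed to compound for four days; 0% = vehicle DMSO and 100% = killing by high DMSO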
[11] = LFS_MB_2R medulloblastoma cell growth inhibition, synergistic combos for chromothripsis tumors, cisplatin combos (AID 1671457); conditions: LFS_MB_2R medulloblastoma cells, stronger effect = higher value;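 note: cells exposed to compound for four days before readout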
[12] = MDA-MB-436 breast carcinoma cell growth inhibition, synergistic combos for chromothripsis tumors, BGB or cisplatin combos (AID 1671458; call rule not given here;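 note: cells exposed for 96 hours; 0% = vehicle DMSO and 100% = killing by high DMSO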); conditions: MDA-MB-436 breast carcinoma growth inhibition, drug combinations, stronger effect = higher value
[13] = UWB1.289_BRCA1 ovarian cancer growth, cell-based, BGB or cisplatin combinations (AID 1671459); conditions: UWB1.289 BRCA1 ovarian carcinoma, drug combinations, stronger effect = higher value
[14] = human astrocyte viability loss, single and combined drugs, cytotoxicity control for chromothriptic childhood tumor combination screen, cell-based, BGB or cisplatin IC20 combos (AID 1671460); conditions: Human astrocytes, drug combinations, stronger effect = higher value;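 note: cells exposed to compounds for 96 hours before viability readout; 0% = vehicle and 100% = killing control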
[15] = growth inhibition of BT084 medulloblastoma cells, cell-based, ICGC_MB145, cisplatin and BGB IC40 combos (AID 1671461); conditions: drug combinations, stronger effect = higher value;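 note: cells exposed to drugs for 96 hours; 0% = vehicle DMSO and 100% = high DMSO full killing control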
[16] = growth inhibition of RCMB18 medulloblastoma cells, cell-based, cisplatin and BGB IC40 combos (AID 1671462); conditions: stronger effect = higher value;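 note: cells exposed to compound for four days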
[17] = growth inhibition of CRL1545 osteosarcoma cells, cell-based, cisplatin and BGB IC20 combos (AID 1671464); conditions: stronger effect = higher value;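 note: cells exposed to compound for 96 hours before readout; 0% = vehicle DMSO and 100% = high DMSO killing control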
[18] = hESC survival regulators, cell-based (AID 493140; call rule not given here;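 note: cells exposed to compounds for four days before counting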); conditions: human embryonic stem cell survival screen; stronger effect = higher value
[19] = liver-stage malaria parasite growth inhibition, primary screen, cell-based, HepG2, luciferase luminescence, HepG2 viability (AID 624349; in the data active = parasite load remaining mostly below about 12%, no sharp cut-off; inactive = mostly above about 10%;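 note: 100% = mean of DMSO negative control wells on the same plate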); conditions: P. berghei liver stage in HepG2, luciferase luminescence, concentration not given here; parasite load remaining: stronger effect = lower value; viability: measured here: HepG2 viability without parasites
[20] = stronger effect = lower value, cell number ratio, induced over uninduced
[21] = measured here: relative caspase fold change +Dox/-Dox
[22] = measured here: total cells with miR-34 induction, stronger effect = lower value
[23] = measured here: total cells without miR-34 induction
[24] = MELAS cybrid survival, CellTiter-Glo 48 h, stronger effect = higher value
[25] = Rieske KO mouse fibroblast survival, CellTiter-Glo 72 h
[26] = measured here: combination with BGB IC40, at 0.05 µM
[27] = measured here: with BGB IC20 combination, at 0.5 µM
[28] = measured here: with cisplatin IC20 combination, at 0.5 µM
[29] = measured here: combination with cisplatin, at 0.5 µM
[30] = measured here: combination with cisplatin, at 5 µM

Question: Which fold change [1, 20] does the source give for CC(C=CC(=O)NO)=CC(C)C(=O)c1ccc(N(C)C)cc1 (stereo not drawn) here?
Answer: 0.905 (inactive)

Question: And the fold change [1, 21]?
Answer: 0.765

Question: And the cell count [1, 22]?
Answer: 830

Question: And the cell count [1, 23]?
Answer: 918

Question: And the z-score [2, 24]?
Answer: -0.131 (inactive)

Question: And the z-score [2, 25]?
Answer: -2.46

Question: What about the inhibition ([3]; at 0.5 µM, stronger effect = higher value) of the same compound?
Answer: 124% (active)

Question: And the inhibition ([3]; measured here: combination with BGB IC20, at 0.005 µM)?
Answer: -30%

Question: What about the inhibition ([3]; measured here: combination with BGB IC40, at 0.005 µM) of the same compound?
Answer: -20.9%

Question: And the inhibition [3, 26]?
Answer: -37.3%

Question: What about the inhibition ([3]; measured here: combination with cisplatin, at 0.5 µM, stronger effect = higher value) of the same compound?
Answer: 130%

Question: What about the inhibition ([3]; measured here: combination with cisplatin, at 5 µM, stronger effect = higher value) of the same compound?
Answer: 120%

Question: What about the inhibition ([4]; BGB combo, at 5 µM) of the same compound?
Answer: 99.8%

Question: What about the inhibition ([4]; at 0.5 µM) of the same compound?
Answer: 92.3% (active)

Question: And the inhibition ([4]; cisplatin combo, at 5 µM)?
Answer: 99.9%

Question: And the inhibition [4, 27]?
Answer: 85.6%

Question: What about the inhibition [4, 28] of the same compound?
Answer: 98.3%

Question: What about the inhibition ([4]; single agent, at 5 µM) of the same compound?
Answer: 99.9%

Question: What about the inhibition ([5]; BGB IC20 combo, at 0.005 µM) of the same compound?
Answer: 83.1%

Question: And the inhibition ([5]; BGB IC40 combo, at 0.005 µM)?
Answer: 90.3%

Question: And the inhibition ([5]; BGB IC40 combo, at 0.05 µM)?
Answer: 97.7%

Question: What about the inhibition ([5]; at 0.5 µM) of the same compound?
Answer: -36.8% (inactive)

Question: What about the inhibition ([5]; cisplatin combo, at 0.05 µM) of the same compound?
Answer: 97.7%

Question: And the inhibition ([5]; cisplatin combo, at 0.5 µM)?
Answer: -29%

Question: And the inhibition ([5]; cisplatin combo, at 5 µM)?
Answer: -20.2%

Question: And the inhibition ([5]; measured here: 5 uM single agent, at 5 µM)?
Answer: -13.2%

Question: What about the inhibition ([6]; at 0.5 µM) of the same compound?
Answer: 87.3% (active)

Question: What about the inhibition [6, 26] of the same compound?
Answer: 4.15%

Question: What about the inhibition [6, 29] of the same compound?
Answer: 99.9%

Question: And the inhibition [6, 30]?
Answer: 98.9%

Question: And the inhibition ([7]; at 0.5 µM)?
Answer: 98.7% (active)

Question: What about the inhibition ([7]; measured here: with BGB IC20, at 0.5 µM) of the same compound?
Answer: 97.4%

Question: And the inhibition ([7]; measured here: with BGB IC20, at 5 µM)?
Answer: 99.9%

Question: And the inhibition ([7]; measured here: with cisplatin IC20, at 0.5 µM)?
Answer: 99.9%

Question: What about the inhibition ([7]; measured here: with cisplatin IC20, at 5 µM) of the same compound?
Answer: 100%

Question: And the inhibition ([7]; single agent, at 5 µM)?
Answer: 99.9%

Question: And the inhibition ([8]; at 0.5 µM)?
Answer: 70.4% (inactive)

Question: And the inhibition ([8]; measured here: combination with BGB at IC20, at 0.5 µM)?
Answer: 75.9%

Question: And the inhibition ([8]; measured here: combination with cisplatin at IC20, at 0.5 µM)?
Answer: 61.3%

Question: And the inhibition ([9]; at 0.5 µM)?
Answer: 89% (active)

Question: What about the inhibition ([9]; measured here: combo with BGB at IC20, at 0.5 µM) of the same compound?
Answer: 79.1%

Question: And the inhibition ([9]; measured here: combo with cisplatin at IC20, at 0.5 µM)?
Answer: 99.7%

Question: What about the inhibition ([10]; at 0.5 µM) of the same compound?
Answer: 67.5% (inactive)

Question: What about the inhibition ([10]; measured here: inhibition with BGB combination, at 0.05 µM) of the same compound?
Answer: -6.23%

Question: What about the inhibition ([10]; measured here: inhibition with cisplatin combination, at 0.05 µM) of the same compound?
Answer: 29.6%

Question: And the inhibition ([11]; at 0.5 µM)?
Answer: 78.3% (inactive)

Question: And the inhibition [11, 29]?
Answer: 92.3%

Question: What about the inhibition [11, 30] of the same compound?
Answer: 103%

Question: What about the inhibition ([12]; at 0.5 µM) of the same compound?
Answer: 53.4% (inactive)

Question: What about the inhibition ([12]; measured here: BGB combination, at 0.5 µM) of the same compound?
Answer: 39%

Question: And the inhibition ([12]; measured here: BGB combination, at 5 µM)?
Answer: 63.1%

Question: And the inhibition ([12]; measured here: cisplatin combination, at 0.5 µM)?
Answer: 54.4%

Question: And the inhibition ([12]; measured here: cisplatin combination, at 5 µM)?
Answer: 81.3%

Question: And the inhibition ([13]; BGB combination, concentration series, at 5 µM)?
Answer: 116%

Question: And the inhibition ([13]; at 0.5 µM)?
Answer: 68.2% (inactive)

Question: What about the inhibition ([13]; cisplatin combination, concentration series, at 5 µM) of the same compound?
Answer: 131%

Question: And the inhibition ([14]; at 0.5 µM)?
Answer: 97% (active)

Question: What about the inhibition ([14]; measured here: combo with BGB IC20, at 0.5 µM) of the same compound?
Answer: 96.5%

Question: What about the inhibition ([14]; measured here: combo with cisplatin IC20, at 0.5 µM) of the same compound?
Answer: 96%

Question: And the inhibition ([15]; at 0.5 µM)?
Answer: 86.5% (active)

Question: And the inhibition ([15]; cisplatin combination, at 0.5 µM)?
Answer: 101%

Question: And the inhibition ([15]; cisplatin combination, at 5 µM)?
Answer: 104%

Question: And the inhibition ([15]; measured here: BGB IC40 combination 0.05 uM, at 0.05 µM)?
Answer: 36.8%

Question: And the inhibition ([15]; single agent, at 5 µM)?
Answer: 106%

Question: What about the inhibition ([16]; at 0.5 µM) of the same compound?
Answer: 83.6% (active)

Question: What about the inhibition ([16]; cisplatin combo, at 5 µM) of the same compound?
Answer: 98.1%

Question: And the inhibition ([16]; measured here: BGB IC40 combination, at 0.05 µM)?
Answer: 13.5%

Question: And the inhibition [16, 29]?
Answer: 87.1%

Question: What about the inhibition ([16]; single agent, at 5 µM) of the same compound?
Answer: 98.2%

Question: And the inhibition ([17]; at 0.5 µM)?
Answer: 88.1% (active)

Question: What about the inhibition [17, 27] of the same compound?
Answer: 86.4%

Question: What about the inhibition [17, 28] of the same compound?
Answer: 88.7%

Question: What about the inhibition ([17]; single agent, at 0.05 µM) of the same compound?
Answer: 54.1%

Question: What about the inhibition ([17]; single agent, at 5 µM) of the same compound?
Answer: 87.3%

Question: With COc1ccc2c(c1)N(C[C@H](C)CN(C)C)c1ccccc1S2 as the compound, how does the survival [18] read?
Answer: 1.83 (inactive)

Question: What about the parasite load remaining [19] of the same compound?
Answer: 76.2% (inactive)

Question: And the viability [19]?
Answer: 87.8%

Question: What about the fold change [1, 20] of the same compound?
Answer: 0.88 (inactive)

Question: And the fold change [1, 21]?
Answer: 1.53

Question: And the cell count [1, 22]?
Answer: 7810

Question: And the cell count [1, 23]?
Answer: 8880

Question: What about the z-score [2, 24] of the same compound?
Answer: -1.21 (inactive)

Question: What about the z-score [2, 25] of the same compound?
Answer: -0.494
